The campaign covered roughly 360,000 compounds. About 1,500 (0.42%) were called active. Only a selection was taken, and actives are over-represented in it overall. Unmarked numbers belong to inactive results. Rule as the data show it: active = inhibition above about 8.5%; inactive = the rest.
Each molecule was assayed on HIV-1 gp120 / PG9 antibody interaction (assay: binders of HIV-1 gp120 antibody PG9, primary screen, biochemical, TR-FRET (AID 624416)). Details: TR-FRET gp120-PG9 antibody binding; at 6.7 µM; hits give high values.

Compound | inhibition
COc1cccc(NS(=O)(=O)c2ccc3[nH]cc(C(=O)NCCCOC(C)C)c(=O)c3c2)c1 | 10.3% (active)
CN1CCCCC(NC(=O)C(C)(C)C)C1=O (stereo not given) | -1.72%
CCn1c(SCC(=O)Nc2cccc(F)c2)nnc1-c1cc2cc(Br)ccc2o1 | 24.2% (active)
CCOC(=O)c1c(C)[nH]c(C(=O)COc2ccc3c(c2)OCO3)c1C | 3.13%
Cc1nc2nc(SCC(=O)c3ccccc3)[nH]c2cc1Br | 29.2% (active)
CCOc1cccc(NC(=O)Cn2nc(-c3ccc4c(c3)OCCO4)ccc2=O)c1 | 9.11% (active)
COC(=O)c1cc2c(c3c4ccccc4n(S(=O)(=O)c4cccc(C)c4)c13)C(=O)N(Cc1ccccc1)C2 | 0.57%
O=C(O)CCC(=O)Nc1nc2ccc([N+](=O)[O-])cc2s1 | 9.53% (active)
Cc1cc(Nc2cccc(C)c2C)n2ncnc2n1 | 0.14%
CC1(C)Cc2ccccc2/C(=C/C(=O)c2ccccc2)N1 | 0.12%
Cc1ccc(-n2ncc3c(=O)n(-c4ccc(C)c(C)c4)c(-c4ccco4)nc32)cc1 | 9.24% (active)
Cc1ccc(C)c(CN2CCC(CNC(=O)C3CCCN(c4ncnc5c4nc4n5CCCCC4)C3)CC2)c1 (stereo not given) | -0.22%
COCCNc1nc(Nc2ccccc2Cl)c2sc(-c3ccccc3)cc2n1 | 1.58%
CCOc1cc(NC(=O)c2ccccc2C(=O)O)c(OCC)cc1NC(=O)c1ccccc1F | -7.45%
COc1cccc(CNC(=O)[C@H]2CCCN2C(=O)[C@H]2CCCN2C(=O)c2ccc(F)cc2)c1 | -1.74%
COc1ccc(-c2csc(NC(=O)c3ccc(N4C(=O)CCC4=O)cc3)n2)cc1OC | 8.78% (active)
O=C(NCc1cccnc1)c1cccnc1Sc1ccc(Cl)cc1 | 0.54%
CN[C@H]1C[C@H]2c3[nH]c4c(-c5ccccc5)cccc4c3CCN2C(=O)[C@H]1[C@H](C)O | -0.87%
CCc1c(-c2ccccc2)nc(N)c(C#N)c1-c1cccs1 | -2.39%
O=C(NCc1ccc(Cl)cc1)c1cc2c(nc3sccn32)s1 | 28.4% (active)

Compound | inhibition
CCCCCCNC(=O)CSc1nccn1Cc1ccccc1 | 0.53%
Cc1ccc2nc(-c3ccc(CN4CCC(n5cc(-c6ccccc6)[nH]c5=O)CC4)cc3)c(-c3ccccc3)nc2c1 | -0.32%
Nc1ncnc2c1ncn2C1OC(CO)CC1O (stereo not given) | -0.46%
Cc1ccc(-n2nc(-c3ccco3)cc2C(=O)NCc2cccnc2)cc1 | 1.7%
Cc1nc2nc(SCC(=O)Nc3cccc(F)c3)[nH]c2cc1Br | -0.51%
O=C(COC(=O)c1cc2c(s1)CCCC2)NCc1ccccc1Cl | -0.89%
Nc1[nH]c(C(=O)c2ccccc2)c(-c2ccc(Cl)cc2Cl)c1C(=O)c1ccccc1 | 0.83%
CCOC(=O)c1c(C)[nH]c(C(=O)OCC(=O)c2ccc(OC)cc2OC)c1C | 9.16% (active)
CC(=O)C1=C(C)N(Cc2ccc(Cl)cc2)C(=S)NC1c1ccc(F)cc1 (stereo not given) | -2.38%
O=S1(=O)c2ccc(Br)cc2-n2nncc2CN1Cc1cccc(Cl)c1 | 1.6%
O=C1COc2ccc(C(=O)COC(=O)c3cccnc3Cl)cc2N1 | -1.31%
CCc1ccc(C(=O)CSc2nnc(C)c(=O)[nH]2)cc1 | -0.93%
COc1ccc(CNC(=O)c2cc(C(=O)C3CC3)c[nH]2)cc1 | -0.91%
CCc1ccccc1OCC(=O)Nc1ccc2c(c1)OCCO2 | -0.52%
CCOC(=O)N1CCN(C(=O)C[C@H]2C[C@@]3(C(=O)OC)C(=C[C@H](C4CCCC4)O[C@@H]3C)N(Cc3ccccc3)C2=O)CC1 | -1.34%
COc1ccc(CCNC(=O)C2CCN(c3nn4c(=O)cc(C)nc4s3)CC2)cc1OC | 2.38%
CC(=O)C1=C(C)N(Cc2ccccc2)C(=S)NC1c1cccc(Br)c1 (stereo not given) | -1.42%
Cc1nn(C)cc1CNC(=O)Nc1ccc(Cl)cc1 | -1.07%
COC(=O)C1=C(C)N(Cc2ccccc2C(F)(F)F)C(=NCC2CC2)NC1c1cccc(Cl)c1 (stereo not given) | -1.5%
COC(=O)c1ccc(CN2C(=O)[C@]3(OCCC=C[C@H]3C)c3c(Br)cccc32)cc1 | 0.64%

Reference: PubChem BioAssay AID624416 (The Scripps Research Institute Molecular Screening Center, 2012)
